Screening data: PubChem, Broad Institute
U2OS ROS induce: ROS inducers in U2OS cancer cells, primary screen, cell-based, H2DCF-DA fluorescence; U2OS ROS induction; ROS induction (% of piperlongumine), % at 10 µM; 46,000 compounds, 2% hits; AID 624156, 2012; in the data active means ROS induction above about 79%, passing the limit was not always enough
Numbers stand for hits; i = inactive. This excerpt belongs to a sample that is enriched for hits.

SMILES	U2OS ROS induce
C[C@@H]1CN([C@H](C)CO)C(=O)Cc2cc(NS(=O)(=O)c3ccc(F)cc3)ccc2O[C@H]1CN(C)Cc1ccc(C(F)(F)F)cc1	207
COc1ccc([Si](C)(C)[C@H]2[C@H](CCn3cc(CCO)nn3)O[C@@]3(C(=O)N(Cc4ccc(N5CCC5=O)cc4)c4ccccc43)[C@@H]2C)cc1	80
O=C(CSc1nc2ccccc2c2nc3ccccc3n12)NCCc1ccccc1	i
CC(C)NC(=O)N(C)C[C@H]1Oc2ccc(NC(=O)Nc3ccccc3)cc2CC(=O)N([C@H](C)CO)C[C@H]1C	i
COc1cccc(NC(=S)N2CCC3(CC2)CC(=O)c2ccccc2O3)c1	i
C[C@H]1CN([C@@H](C)CO)C(=O)c2cc(NS(=O)(=O)c3ccc(Cl)cc3)ccc2O[C@@H]1CN(C)Cc1ccc(C(F)(F)F)cc1	81
COc1ccc(OC(C)c2nc(-c3ccncc3)no2)cc1 (stereo unspecified)	i
C[C@H]1CN([C@@H](C)CO)C(=O)c2cc(N(C)C)ccc2O[C@@H]1CN(C)CC1CCCCC1	i
O=C(CCCCCC(=O)Nc1ccccc1O)N/N=C/c1cc(Br)cc([N+](=O)[O-])c1O	i
C=C1C(=O)O[C@@H]2C[C@@]3(C)[C@@H](O)C[C@@H](O)C(=C)[C@@H]3C[C@H]12	i
COCCOC(=O)N1C(=O)[C@@]2(c3cc(C#CC4=CCCCC4)ccc31)[C@H](C(=O)N1CCN(c3ncccn3)CC1)[C@H]1C(=O)O[C@H](c3ccccc3)[C@H](c3ccccc3)N1[C@@H]2c1ccccc1OCCO	128
C[C@H]1CN([C@@H](C)CO)C(=O)c2cccc(NC(=O)c3ccc(-c4nccs4)cc3)c2O[C@H]1CN(C)Cc1ccc(C(=O)Nc2ccccc2N)cc1	i
CCOc1ccc(NC(=O)CCc2ccc(OC)cc2)cc1	i
COC(=O)c1cc(O)cc(OC)c1Oc1cc(C)cc(O)c1C(=O)O	i
C[C@@H]1CN([C@@H](C)CO)C(=O)c2cc(NS(=O)(=O)c3ccccc3)ccc2O[C@H]1CN(C)S(=O)(=O)c1cn(C)cn1	i
O=C(NO)c1cccc(C(=O)N/N=C/c2ccc(I)cc2)c1	i
Cc1noc(C)c1S(=O)(=O)Nc1cccc2c1O[C@H](CN(C)C(=O)Nc1ccc(F)cc1)[C@H](C)CN([C@@H](C)CO)C2=O	i
C[C@@H]1CN([C@@H](C)CO)C(=O)c2cccc(NC(=O)Nc3ccccc3)c2O[C@H]1CN(C)C(=O)NC1CCCCC1	i
C[C@@H]1CN([C@@H](C)CO)C(=O)Cc2cc(NS(=O)(=O)c3ccc(F)cc3)ccc2O[C@@H]1CN(C)Cc1ccc(C(F)(F)F)cc1	i
COc1ccc(-c2cnc3c(c2)C(=O)N([C@H](C)CO)C[C@H](C)[C@H](CN(C)Cc2cccc(C(F)(F)F)c2)O3)cc1	110
CC(C)NC(=O)c1ccc2c(=O)n(Cc3ccco3)c(=S)[nH]c2c1	i
COc1cc2c(cc1OC)CN(C(=O)[C@@H]1[C@H]3C(=O)O[C@H](c4ccccc4)[C@H](c4ccccc4)N3[C@H](c3ccc(OCCO)cc3)[C@@]13C(=O)Nc1ccccc13)CC2	98
Cc1cc(C(=O)Nc2cccc3c2O[C@H](CN(C)Cc2ccccc2)[C@H](C)CN([C@@H](C)CO)C3=O)n(C)n1	i
COc1ccc(NC(=O)N(C)C[C@@H]2Oc3c(NC(=O)Nc4c(C)noc4C)cccc3C(=O)N([C@H](C)CO)C[C@H]2C)cc1	i
COc1cc2c(cc1OC)CN(C(=O)[C@@H]1[C@H]3C(=O)O[C@H](c4ccccc4)[C@H](c4ccccc4)N3[C@H](c3ccccc3OCCO)[C@@]13C(=O)Nc1ccc(C#CC4=CCCCC4)cc13)CC2	i
SMILES	U2OS ROS induce
COc1cc(O)c2c(=O)cc(-c3ccc(O)cc3)oc2c1	i
Cc1cc(I)ccc1NC(=O)Cn1nc(C)c([N+](=O)[O-])c1C	i
C[C@H]1CN([C@@H](C)CO)C(=O)c2cc(NC(=O)Nc3ccc4c(c3)OCO4)ccc2O[C@H]1CN(C)Cc1ccc(C(F)(F)F)cc1	i
COc1ccc(CCNC(=O)[C@@]2(Sc3ccc(C)cc3)CC(=O)N(C3CCCCC3)[C@@H]2c2ccc(CO)cc2I)cc1	160
C=CC[C@]12N=C(c3ccc(OCCCO)cc3)O[C@H]1c1ccccc1N(CCS(=O)(=O)c1ccccc1)C2=O	i
CC(C)NC(=O)N(C)C[C@@H]1OCCCC[C@@H](C)Oc2ccc(NC(=O)CCC(F)(F)F)cc2C(=O)N([C@H](C)CO)C[C@@H]1C	i
C[C@@H]1CN([C@@H](C)CO)C(=O)c2cccc(NS(=O)(=O)c3cccs3)c2O[C@H]1CN(C)Cc1ccc(Oc2ccccc2)cc1	i
COC(=O)C1=CN(c2ccc(F)cc2)C=C(C(=O)OC)C1c1cccc(O)c1	i
C[C@H](CO)N1C[C@H](C)[C@@H](CN(C)Cc2ccc(Cl)c(Cl)c2)Oc2c(NC(=O)c3ccc(-c4nccs4)cc3)cccc2C1=O	96.6
COc1cccc(N(CC(=O)Nc2ccc(I)cc2C)S(C)(=O)=O)c1	i
O=C(N/N=C/c1cccc(OCCO)c1)c1ccccn1	i
C[C@H](CO)N1C[C@H](C)[C@@H](CN(C)C(=O)Nc2ccc(C(F)(F)F)cc2)OCc2cnnn2CCCC1=O	i
C[C@H](CO)N1C[C@H](C)[C@H](CN(C)Cc2ccc(C(=O)Nc3ccccc3N)cc2)Oc2c(NC(=O)Nc3ccc(F)cc3)cccc2C1=O	i
C[C@H](CO)N1C[C@H](C)[C@H](CN(C)Cc2ccc(-c3ccccc3)cc2)Oc2ccc(NS(=O)(=O)c3ccc(Cl)cc3)cc2CC1=O	142.3
O=C(NCCc1nc2ccccc2n1Cc1ccccc1)c1ccccc1	i
Cc1ccc(S(=O)(=O)N(C)C[C@H]2Oc3ccc(NC(=O)Nc4ccc(C(F)(F)F)cc4)cc3CC(=O)N([C@@H](C)CO)C[C@H]2C)cc1	i
[N-]=[N+]=NCc1ccccc1C[C@]1(C(=O)N2CCCCC2)N=C(c2ccc(OCCCO)cc2)O[C@H]1c1ccccc1	155
COc1ccc(C#Cc2ccc3c(c2)[C@]2(C(=O)N3)[C@H](c3ccc(OCCO)cc3)N3[C@H](c4ccccc4)[C@H](c4ccccc4)OC(=O)[C@H]3[C@@H]2C(=O)N2CCN(c3ncccn3)CC2)cc1	i
COc1ccc(OC)c(NC(=O)COc2ccc3c4c(c(=O)oc3c2)CCCC4)c1	i
O=C(Nc1ccc(F)cc1)C(=S)NC1CCCCC1	i
COCCOC(=O)N1C(=O)[C@@]2(c3ccccc31)[C@H](C(=O)N1CCN(c3ncccn3)CC1)[C@H]1C(=O)O[C@H](c3ccccc3)[C@H](c3ccccc3)N1[C@@H]2c1ccc(OCCO)cc1	105
C[C@@H]1CN([C@H](C)CO)C(=O)Cc2cc(NS(C)(=O)=O)ccc2O[C@@H]1CN(C)Cc1ccccc1	i
COc1ccc(NC(=O)N(C)C[C@H]2Oc3c(NS(=O)(=O)c4ccccc4)cccc3C(=O)N([C@H](C)CO)C[C@@H]2C)cc1	i
